These results are taken from PubChem BioAssay (NCI).

Some test systems named below: NCI-H23 lung; NCI-H226 lung; NCI-H322M lung; HOP-62 NSCLC; NCI-H460 lung; HOP-92 NSCLC; A549/ATCC NSCLC; 786-0 renal; DU-145 prostate; K-562 leukemia; MDA-MB-231 breast; RXF 393 renal; SF-268 CNS; SF-295 CNS; SF-539 CNS; UACC-257 melanoma; M14 melanoma; COLO 205 colon; MALME-3M melanoma.
What all share (experiment): NCI-60 one-dose screen, 48 h (100 = growth as untreated, 0 = no growth, -100 = all killed)
What all share (details): 10 µM unless noted

The panel holds about 83,000 compounds, 20% with a hit somewhere; the sample as a whole holds those more often.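 Interpretation: 100, growth as untreated; towards 0, rising growth inhibition; 0, no net growth; 0 to -100, cell death. Compounds scoring below 10 were considered active.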 Values without a mark were called inactive. The source made the active and inactive calls.

With `Cc1cccc2nnc(-c3ccccc3)n12`, the growth in the assay on NCI-H23 lung was 104%; with NCI-H226 lung, 106%; in the assay with NCI-H322M lung it was 104%; in the assay on HOP-62 NSCLC, 125%; in the assay with NCI-H460 lung, 108%; with HOP-92 NSCLC it was 105%. Besides, the growth was 94.4% in the assay with A549/ATCC NSCLC; 94.8% in the assay with 786-0 renal; 124% with DU-145 prostate; 100% in the assay with K-562 leukemia; 94.5% in the assay with MDA-MB-231 breast; 117% with RXF 393 renal. Moreover, the growth was 111% with SF-268 CNS; 109% in the assay on SF-295 CNS; 108% in the assay on SF-539 CNS; 105% with UACC-257 melanoma; 102% with M14 melanoma.

Turning to `O=C(Nc1ccc(Cl)cc1)Nc1ccccc1CNc1nc(Nc2ccc(OCCN3CCCC3)cc2)ncc1Cl`, the growth in the assay with NCI-H23 lung is 33.5%; with NCI-H226 lung, 97%; in the assay with NCI-H322M lung it was 101%; in the assay with HOP-62 NSCLC it was 82.2%; in the assay on NCI-H460 lung, -77.7% (active); in the assay with HOP-92 NSCLC, 72.9%. Besides, the growth with 786-0 renal is -86.6% (active); with COLO 205 colon it was 37.8%; in the assay on DU-145 prostate it was -42.9% (active); with K-562 leukemia it was -4.05% (active); with MALME-3M melanoma it was -81% (active); in the assay with MDA-MB-231 breast, -51% (active). For the same molecule, the growth in the assay with RXF 393 renal was -64.6% (active); with SF-268 CNS it was 41.7%; in the assay on SF-295 CNS, 89.2%; in the assay with SF-539 CNS, 77.6%; with M14 melanoma, -76.3% (active).

As to `OCCCc1n(Cc2ccc3ccccc3c2)c2ccccc2[n+]1Cc1ccc2ccccc2c1`, the growth is 19% in the assay on NCI-H23 lung; 48.5% in the assay on NCI-H226 lung; 49.9% in the assay with NCI-H322M lung; 37.5% with HOP-62 NSCLC; 18.4% in the assay on NCI-H460 lung; -24.3% (active) with HOP-92 NSCLC. The growth was 68.4% in the assay on A549/ATCC NSCLC; 36% in the assay with 786-0 renal; 48.1% in the assay on DU-145 prostate; 9.14% (active) in the assay on K-562 leukemia; -11.2% (active) with MALME-3M melanoma; -17.7% (active) in the assay on MDA-MB-231 breast. Besides, the growth is 14.6% with RXF 393 renal; 22.5% with SF-268 CNS; 32.8% in the assay with SF-295 CNS; 18.1% with SF-539 CNS; -14.1% (active) in the assay on UACC-257 melanoma; 3% (active) in the assay on M14 melanoma.

Regarding `CCOc1nc(-c2ccco2)n2nc(-c3ccco3)cc2n1`, the growth in the assay with NCI-H23 lung was 107%; in the assay on NCI-H226 lung, 92.4%; in the assay with NCI-H322M lung, 116%; in the assay on HOP-62 NSCLC, 118%; in the assay on NCI-H460 lung, 102%; in the assay with HOP-92 NSCLC, 92%. The growth was 103% in the assay with 786-0 renal; 131% in the assay with COLO 205 colon; 118% in the assay with DU-145 prostate; 114% with K-562 leukemia; 122% in the assay on MALME-3M melanoma; 98% in the assay with MDA-MB-231 breast. The growth is 98.4% with RXF 393 renal; 106% in the assay on SF-268 CNS; 98.3% with SF-295 CNS; 89.6% in the assay on SF-539 CNS; 116% in the assay with UACC-257 melanoma; 132% in the assay with M14 melanoma.

As to `O=c1[nH]cc(Nc2cc(Cl)c3nonc3c2[N+](=O)[O-])c(=O)[nH]1`, the growth with NCI-H23 lung is 91.2%; with NCI-H226 lung, 92.3%; with NCI-H322M lung it was 110%; in the assay with HOP-62 NSCLC, 102%; in the assay on NCI-H460 lung, 107%; in the assay with HOP-92 NSCLC, 95.5%. The growth with 786-0 renal is 105%; in the assay with COLO 205 colon, 109%; in the assay on DU-145 prostate it was 111%; with K-562 leukemia it was 108%; in the assay with MALME-3M melanoma, 109%; in the assay with MDA-MB-231 breast, 104%. The growth was 126% in the assay on SF-268 CNS; -37.1% (active) in the assay with SF-295 CNS; 101% in the assay on SF-539 CNS; 25.2% in the assay on UACC-257 melanoma; 99.7% in the assay with M14 melanoma.

Take `CN(C)CCCN=c1cc2c(=O)n(CCCN(C)C)c(=O)c3c(NCCCN(C)C)cc4c(O)n(CCCN(C)C)c(=O)c1c4c3-2`: the growth is 21.1% in the assay with NCI-H23 lung; -33.2% (active) with NCI-H226 lung; -26.9% (active) with NCI-H322M lung; -11.4% (active) in the assay with HOP-62 NSCLC; -43.5% (active) in the assay on NCI-H460 lung; -0.168% (active) in the assay on HOP-92 NSCLC. The growth with A549/ATCC NSCLC is -30.8% (active); in the assay on 786-0 renal, -47.5% (active); with DU-145 prostate, -40.7% (active); in the assay with K-562 leukemia, 6.48% (active); in the assay on MDA-MB-231 breast, -0.632% (active); in the assay with RXF 393 renal, -68.3% (active). The growth in the assay with SF-268 CNS is 1.31% (active); with SF-295 CNS it was -34.8% (active); in the assay on SF-539 CNS, -23% (active); in the assay on UACC-257 melanoma, -27.3% (active); with M14 melanoma, 3.47% (active).

Take `NS(=O)(=O)c1cc2c(cc1Cl)NC=NS2(=O)=O`: the growth in the assay on NCI-H23 lung is 109%; in the assay with NCI-H226 lung, 99%; in the assay with NCI-H322M lung, 98.5%; in the assay with HOP-62 NSCLC, 98.5%; in the assay on NCI-H460 lung it was 110%; with HOP-92 NSCLC, 106%. Further, the growth with 786-0 renal is 98.9%; with COLO 205 colon, 110%; in the assay with DU-145 prostate, 111%; in the assay on K-562 leukemia, 120%; in the assay on MALME-3M melanoma, 103%; with MDA-MB-231 breast it was 113%. Moreover, the growth is 121% with RXF 393 renal; 109% in the assay on SF-268 CNS; 104% in the assay on SF-295 CNS; 103% in the assay with SF-539 CNS; 104% in the assay with UACC-257 melanoma; 96.4% in the assay with M14 melanoma.

As to `Cc1onc(-c2ccccc2Cl)c1C(=O)N[C@@H]1C(=O)N2[C@@H]1SC(C)(C)[C@@H]2C(=O)O`, the growth in the assay on NCI-H23 lung is 112%; in the assay with NCI-H226 lung, 99.2%; in the assay with NCI-H322M lung it was 104%; in the assay with HOP-62 NSCLC, 97.1%; in the assay with NCI-H460 lung it was 112%; with HOP-92 NSCLC it was 110%. Further, the growth was 99% in the assay with 786-0 renal; 109% in the assay on COLO 205 colon; 123% with DU-145 prostate; 91.6% with K-562 leukemia; 94.2% with MALME-3M melanoma; 113% with MDA-MB-231 breast. Also, the growth was 115% in the assay on RXF 393 renal; 110% in the assay with SF-268 CNS; 104% in the assay with SF-295 CNS; 112% in the assay on SF-539 CNS; 108% in the assay with UACC-257 melanoma; 98.2% with M14 melanoma.

Take `O=C1C(=O)c2c(nc3ccc(Cl)cn23)-c2ccccc21`: the growth in the assay with NCI-H23 lung is -45.4% (active); in the assay on NCI-H226 lung it was -53.9% (active); in the assay with NCI-H322M lung, -92.1% (active); in the assay with HOP-62 NSCLC, -87.9% (active); in the assay with NCI-H460 lung it was -100% (active); in the assay on HOP-92 NSCLC, -79.8% (active). For the same molecule, the growth with A549/ATCC NSCLC is -80.8% (active); in the assay on 786-0 renal it was -100% (active); with DU-145 prostate it was -100% (active); in the assay on K-562 leukemia, -100% (active); with MALME-3M melanoma it was -81.8% (active); with MDA-MB-231 breast, -59% (active). Further, the growth in the assay with RXF 393 renal was -100% (active); in the assay with SF-268 CNS, -95.3% (active); with SF-295 CNS, -80.3% (active); in the assay on SF-539 CNS it was -100% (active); in the assay with UACC-257 melanoma it was -93.3% (active); in the assay on M14 melanoma it was -98.7% (active).
